Results as given in the supplement of paper PMC12024529.

What follows are compounds tested on HEK293 WT BDD-FVIII-Gluc (assay: secreted FVIII-Gluc luciferase Z-score vs DMSO control; higher = more FVIII-Gluc secretion). Settings: 5 µM.
Experimental: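 Natural plant-compound library (480 compounds, ST catalogue IDs) screened on HEK293 cells stably expressing WT BDD-FVIII-Gaussia luciferase fusion at 5 µM. Secreted Gluc activity in the medium is given as a Z-score relative to DMSO controls.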

| SMILES | secreted FVIII-Gluc luciferase Z-score |
| --- | --- |
| COc1ccccc1-c1oc2ccccc2c(=O)c1OC | 1.49 |
| Cc1ccc(CC(Cc2nc3ccccc3[nH]2)c2nc3ccccc3[nH]2)cc1 (centres undefined) | 0.284 |
| CC1(C)[C@@H]2CC[C@@]1(C)C(=O)C2 | 0.363 |
| CC[C@@H]1[C@H]2CCCCN3[C@H]2[C@H](C[C@H]3[C@@H]2C[C@H](C)C(=O)O2)[C@@H]2[C@H]1OC(=O)[C@H]2C | -0.0302 |
| COc1ccc2oc(-c3ccccc3)c(OC)c(=O)c2c1 | 0.232 |
| O=C1C[C@H](c2ccccc2)Oc2cc(O)cc(O)c21 | 0.533 |
| O=C1OC(C(O)CO)C(O)=C1O (centres undefined) | 0.497 |
| C[C@@H]1O[C@@H](OC[C@H]2O[C@@H](Oc3c(-c4cccc(O)c4O)oc4cc(O)cc(O)c4c3=O)[C@H](O)[C@@H](O)[C@@H]2O)[C@H](O)[C@H](O)[C@H]1O | 1.27 |
| C=C1C(=O)O[C@@H]2C3OC3(C)CC/C=C(\C)CC[C@@H]12 (some centres undefined) | -0.0355 |
| CC(Cc1ccc(O)c(O)c1)C(C)Cc1ccc(O)c(O)c1 (centres undefined) | 0.14 |
| C[C@@H]1O[C@@H](O[C@H]2[C@H](Oc3cc(O)c4c(c3)O[C@H](c3ccc(O)cc3)CC4=O)O[C@H](CO)[C@@H](O)[C@@H]2O)[C@H](O)[C@H](O)[C@H]1O | 1.39 |
| COC(=O)C[C@](O)(CCCC(C)(C)O)C(=O)O[C@@H]1C(OC)=C[C@]23CCCN2CCc2cc4c(cc2[C@H]13)OCO4 | -4.72 |
| Nc1ncnc2c1ncn2[C@H]1C[C@H](O)[C@@H](COP(=O)(O)O)O1 | 0.376 |
| COc1ccc(-c2coc3ccc(OC4OC(COC(C)=O)C(OC(C)=O)C(OC(C)=O)C4OC(C)=O)c(OC(C)=O)c3c2=O)cc1 (centres undefined) | -0.543 |
